The values that follow come from PubChem BioAssay (NCI).

Structures are written as SMILES. Where “and” joins values, the source holds several entries; their conditions need not be identical. Equal entries are not always repeated. This is part of a sample that, as a whole, favours compounds with a hit. Of some 83,000 tested, about 20% had one in any assay.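 Cell lines were cultured in 96-well plates, exposed to a single compound concentration, and assessed for percent growth 48 hours later.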 Unmarked numbers belong to inactive results. Calls of active or inactive are those of the source. How the source made its calls: active means growth percent below 10; inactive means the rest.

The experiment deals with MDA-MB-468 breast. Kind of experiment: NCI-60 one-dose screen, 48 h (100 = growth as untreated, 0 = no growth, -100 = all killed). The following applies: 10 µM unless noted.
With `c1ccc(-c2n(Cc3ccc4ccccc4c3)c3ccccc3[n+]2Cc2ccc3ccccc3c2)cc1`, the growth is -35.4% (active). Turning to `C#C[C@]1(O)CC[C@H]2[C@@H]3CC=C4c5sc(Nc6ncccc6C)nc5CC[C@]4(C)[C@H]3CC[C@@]21C`, the growth was -8.36% (active). With `Clc1ccc(-n2cnc3c(Cl)ncnc32)cc1Cl`, the growth is 48.3%. As for `Nc1cc2[nH]c(=O)c3ccccc3c2cc1Br`, the growth was -50.6% (active). Take `O=C1Nc2ccccc2/C1=C\c1c(-c2ccccc2)nc2ccccn12`: the growth is 15.3%. As to `N#Cc1c(-c2ccccc2)nc(SCC(=O)N2CCOCC2)[nH]c1=O`, the growth was 108%.

Turning to `COc1nc2ccccc2s1`, the growth was 113%.

Regarding `OCCNCCNc1c2ccccc2nc2ccccc12`, the growth was 37.4%. In the case of `CC(C)(O)C1CCCN1C(=O)c1ccccc1I` (stereo not given), the growth was 73%. With `CC(=O)c1cc(O)ccc1O`, the growth was 98.3%. As to `O=C(NNc1nc2cc(F)ccc2n2cccc12)c1ccncn1`, the growth is -15.2% (active).

On to `CCNC(=O)N1CCc2c(Cl)c3c(c(OC)c2[C@@H]1[C@H]1OCc2c1ccc(OC)c2OC)OCCO3`, for which the growth is -8.07% (active).

As to `O=C(NCCNc1nccc(-c2c(-c3cccc(F)c3)nc3sccn23)n1)c1ccc(Cl)cc1`, the growth was 67.8%. Regarding `CN(Cc1ccccc1)Cc1ccccc1`, the growth is 92.1%. For the compound `CC1(C)OC(=O)C(=Cc2ccccc2Br)C(=O)O1`, the growth is 98.2%. For `C=CC(=O)N1CC2(CCC(n3nc(-c4ccc(Oc5ccccc5)cc4)c4c(N)ncnc43)CC2)C1`, the growth is -58.1% (active). Turning to `C=C1CCC2C3(C)COC(c4c(OC)cccc4OC)OC3CCC2(C)C1C/C=C1/C(=O)OCC1O` (stereo not given), the growth is 20.2%. In the case of `O=C(NCCNc1nccc(Nc2ccc(S(=O)(=O)Nc3ccccn3)cc2)n1)c1cccc([N+](=O)[O-])c1`, the growth is 105%. On to `O=S(=O)(NC1c2ccccc2Oc2ccccc21)c1ccccc1`, for which the growth was 87.6%. As for `C=C(CC(=O)OC)C(C)=O`, the growth was 102%. As for `COc1ccc2c(c1)CCCN2c1c2ccccc2nc2ccccc12`, the growth is -3.81% (active). For `Oc1ccccc1-c1nc2ccccn2c1NCCN1CCOCC1` the value was 109%.

Turning to `O/N=C(/c1ccccc1)c1ccc2c3c(cccc13)CC2`, the growth is 57.5% and 59.8%. Turning to `Cc1ccc(CNc2c3ccccc3nc3cc(NC(=O)CCN4CCCC4)ccc23)cc1`, the growth is -29.3% (active). As for `O=C(Cn1c(=O)ccn(CCCCCCCCOc2ccc(Br)cc2)c1=O)Nc1ccc(Oc2ccc(Cl)cc2)cc1`, the growth is 34.2%. As for `Nc1ccn(C2O[C@H](CO)[C@@H](O)[C@H]2O)c(=O)n1` (stereo not given in full), the growth is 96.8%. Consider `COc1ccc(-c2csc(NC(=O)CSc3nc(-c4ccccc4)cc(=O)[nH]3)n2)cc1`, for which the growth is 14.9%. As for `COc1ccc(NC(=O)CSc2nc3ccccc3c(=O)n2Cc2cc(OC)c(OC)c(OC)c2)cc1`, the growth was 104%.

As to `COc1ccc(Nc2nc3ccc(NC(=O)NC4CCCCC4)cc3[nH]c2=O)cc1`, the growth is 96%.

Turning to `N#CC1(O)CCCCC1`, the growth is 108%.

As to `CN(C)c1ncnc2c1cnn2C`, the growth is 106%.

On to `COc1ccc2c(c1OC)O/C(=C\c1ncc([N+](=O)[O-])n1C)C2=O`, for which the growth is 69.9%. Next, `CCn1cc(C(=O)N/N=C/c2ccc(Br)cc2)c(=O)c2cc(F)c(N3CCNC(C)C3)c(F)c21` (stereo not given): 82.5%; `Cc1c(Cl)cc(-n2c(=O)c3ccccc3c3ccccc3c2=O)cc1Cl`: 128%.

On to `O=C(/C=C\c1cccc([N+](=O)[O-])c1)/C=C/c1cccc([N+](=O)[O-])c1`, for which the growth was 91.4%.

Regarding `COc1ccc2nc3cc(Cl)ccc3c(N3CCN(c4nccc(Nc5ccccc5)n4)CC3)c2c1`, the growth is 37.9%. Turning to `O=C(c1ccccc1O)N1CCCC1`, the growth is 94.1%. Turning to `Cn1cc(C(=O)c2nc(-c3c[nH]c4ccc(Br)cc34)no2)c2cc(F)ccc21`, the growth was 108%. For `Cc1ccc(NCCN(C)CC(C)O)c2c(=O)c3ccc(Cl)cc3sc12` (stereo not given) the value was -2.72% (active).

`C=C(c1ccc(C(=O)NCCCn2ccnc2)cc1)c1cc2c(cc1C)C(C)(C)CCC2(C)C`: the growth was -5.41% (active).
